# High-throughput results deposited in PubChem by several laboratories.
# FXN GAA850 act: frataxin GAA850 promoter activation. activation, % at 6 µM. actives 0.56% (n = 360,000). HEK293 lucGAA850 FXN promoter luciferase reporter, 24 h; percent of 10 µM SAHA response;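 active = activation above the average of all compounds screened plus 3 SD, cutoff fixed separately per campaign, cut at about 7.5% in these data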;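 also: 0% = DMSO wells and 100% = 10 µM SAHA wells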
# HSF1 inh: HSF1 inhibition; NIH3T3-HGL HSE-luciferase, MG132-induced, luminescence 8 h; stronger effect = lower value; activity change, negative = inhibition, % at 7.5 µM (by protocol); actives 0.77% (n = 300,000); AID 2098;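 active = more than half of replicate wells show activity change below -50%, luminescence cut by over half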;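 also: luciferase reports HSF-1 transcriptional activity via heat shock element; 0% = median of DMSO wells and -100% = zero luminescence signal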
# HSF-1 act: increases HSF-1 driven luciferase reporter signal; actives 1.7% (n = 300,000); activation, % at 9 µM; AID 504408; NIH3T3-HGL HSF-1 luciferase reporter, MG132, 8 h; 100% = twice DMSO control signal;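 active = mean replicate activation of at least 50% with a set share of replicates each reaching 50%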;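 also: 0% = median of the neutral control wells and 100% = twice that signal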
# AHR act: human AHR activation | P35869 | AHR-responsive luciferase reporter cells, luminescence | activation, % at 5 µM | actives 2.5% (n = 320,000) | AID 2796; in the data active = activation above about 47%;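 also: 0% = vehicle wells and 100% = reference agonist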
# Target sequence (P35869 whole entry, looked up): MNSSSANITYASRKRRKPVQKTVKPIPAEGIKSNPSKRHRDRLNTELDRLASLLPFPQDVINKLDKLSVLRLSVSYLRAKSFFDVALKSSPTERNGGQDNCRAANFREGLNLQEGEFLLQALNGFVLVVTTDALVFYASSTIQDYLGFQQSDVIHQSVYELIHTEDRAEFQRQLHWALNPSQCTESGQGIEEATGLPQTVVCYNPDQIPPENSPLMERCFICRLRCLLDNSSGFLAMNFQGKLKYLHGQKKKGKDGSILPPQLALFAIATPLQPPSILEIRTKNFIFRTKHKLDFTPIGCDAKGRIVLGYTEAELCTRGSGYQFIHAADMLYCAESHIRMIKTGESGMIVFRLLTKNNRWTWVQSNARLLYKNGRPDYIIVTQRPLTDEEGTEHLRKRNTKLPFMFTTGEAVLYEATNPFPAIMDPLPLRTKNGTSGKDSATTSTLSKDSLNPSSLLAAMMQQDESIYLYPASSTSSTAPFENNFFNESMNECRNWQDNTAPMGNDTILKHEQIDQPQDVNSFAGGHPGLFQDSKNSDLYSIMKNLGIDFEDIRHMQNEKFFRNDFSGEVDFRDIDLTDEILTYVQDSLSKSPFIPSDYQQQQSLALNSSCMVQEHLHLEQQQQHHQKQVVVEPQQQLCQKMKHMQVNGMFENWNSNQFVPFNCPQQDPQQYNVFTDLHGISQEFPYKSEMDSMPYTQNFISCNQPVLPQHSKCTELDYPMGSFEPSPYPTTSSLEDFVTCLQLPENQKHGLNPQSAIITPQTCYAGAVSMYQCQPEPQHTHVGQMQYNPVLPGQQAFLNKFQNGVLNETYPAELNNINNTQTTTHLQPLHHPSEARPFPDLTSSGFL
# GAA30 FXN cntr: activates GAA30 frataxin promoter, counter-screen for GAA850 activators | shares compounds with FXN GAA850 act | HEK293 lucGAA30 FXN promoter luciferase, 24 h; DMSO = 0%, 5 µM ipriflavone = 100% | activation, % at 6 µM | actives 66% (n = 1,900) | AID 588350;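 active = mean activation above the mean of solvent-only control wells plus 3 SD, cut at about 22% in these data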;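 also: counterscreen of GAA850 promoter hits where activity marks nonselective or luminescence artifacts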
# FXN GAA850 conf: confirmation of GAA850 frataxin (FXN) promoter activators; shares compounds with FXN GAA850 act; HEK293 lucGAA850 FXN promoter luciferase reporter, 24 h; 100% = activation by SAHA; activation, % at 6 µM; actives 86% (n = 1,900);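 active = mean activation above a set limit taken from the primary screen, cut at about 8% in these data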;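 also: 0% = DMSO wells and 100% = 10 µM SAHA wells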
# Active calls of the source: *; / = no result given. Shown are actives, neighbours in structure and some others; about 4.6% of the full set was active somewhere.
SMILES,FXN GAA850 act,HSF1 inh,HSF-1 act,AHR act,GAA30 FXN cntr,FXN GAA850 conf
CC1=CN2C(=N)/C(=C/c3ccc([N+](=O)[O-])o3)C(=O)N=C2S1,12.4*,52.9,75.4*,6.2,-55.0,-16.8
COc1ccc(C(=O)O/N=C/c2ccc(S(=O)c3ccc(Cl)cc3)nc2)cc1 (stereo unspecified),0.1,5.3,9.2,2.9,/,/
CC(=O)c1ccc(NC(=O)c2cc(C)nc3ccccc23)cc1,2.0,0.9,11.4,3.5,/,/
Cc1cccc(C(=O)NCCNc2nc3cc(C)c(C)cc3cc2C)c1,2.2,-3.9,-0.6,34.6,/,/
Cc1cc(C(=O)COC(=O)c2nccnc2N)c(C)n1C,9.1*,9.8,20.3,-3.1,104.0*,31.7*
CNC(=S)Nc1ccc(-c2nc3ccc(C)cc3s2)cc1,8.4*,0.8,13.5,-5.3,114.3*,38.7*
Cc1cc(C)nc(SC2c3cccc4cccc(c34)C2NS(=O)(=O)c2ccccc2)n1 (stereo unspecified),8.6*,11.6,38.8,9.3,15.0,14.2*
O=C(Nc1cccc(Cl)c1)c1ccccc1,7.7*,/,/,9.3,75.9*,20.1*
O=C1c2ccccc2-c2onc3ccc(Oc4ccccc4)c1c23,31.9*,44.4,48.3,14.7,50.8*,39.7*
CCCC(=O)Nc1ccc(-c2nc3cc(C)c(C)cc3o2)cc1,9.8*,19.2,28.1,-7.9,108.0*,47.6*
Cc1ccc(S(=O)(=O)N2CCN(S(=O)(=O)c3ccc(C)cc3)C2c2ccccc2)cc1,8.3*,8.8,21.7,3.2,4.8,7.0
CC(=O)Nc1ccc(NC(=O)COC(=O)c2ccc(Cl)nc2)cc1,0.4,/,/,/,/,/
C[C@H](CO)N1C[C@H](C)[C@H](CN(C)C(=O)Nc2ccc(F)cc2)OCc2ccccc2-c2c(n(C)c3ccccc23)C1=O,14.4*,/,/,/,19.8,9.4*
COc1ccc(Cn2nnnc2CN(Cc2cc3cccc(C)c3[nH]c2=O)C2CCCC2)cc1,7.8*,12.1,2.8,26.6,17.9,6.1
CCOc1ccc(C(C)=O)cc1CN1c2ccc(S(N)(=O)=O)cc2CC1C (stereo unspecified),0.9,-9.6,10.2,-1.2,/,/
O=c1[nH]nc(CNc2ccc(OC(F)(F)F)cc2)c2ccccc12,9.0*,9.4,29.4,3.0,40.4*,20.3*
Fc1ccc(-c2ccc(Nc3cccc(F)c3)nn2)cc1,8.3*,-7.5,-18.8,-6.1,93.3*,30.8*
CCN(CC)S(=O)(=O)c1cc(NC(=O)CSCc2c(C)noc2C)ccc1C,8.4*,/,/,-0.1,9.9,8.2*
CC1Oc2ccccc2C=C1/C=N/Nc1ccc(C(=O)O)cc1 (stereo unspecified),10.2*,-20.5,-28.4,-0.2,97.4*,38.4*
COCCCNc1nc(SCc2ccccc2)nc2sc3c(c12)CCC3,14.3*,1.1,32.2,7.0,30.6*,21.5*
Cc1ccc(O)c(-n2nc3ccccc3n2)c1,9.2*,6.9,37.1,3.6,114.1*,34.8*
Cc1ccc(C)c(S(=O)(=O)N2CCCCC2CCNC(=O)C(=O)NC2CC2)c1 (stereo unspecified),1.6,19.7,-6.5,-0.6,/,/
CCCc1nc2c(=O)n(C)c(=O)nc-2n(C)n1,-16.6,/,/,/,/,/
COc1ccc(N2CCN(C(=O)C(OC(C)=O)c3ccccc3)CC2)cc1 (stereo unspecified),1.3,-1.0,4.1,1.4,/,/
COc1ccc(/C=N/NC(=O)CCn2nnc3ccccc32)cc1,0.1,-3.9,-5.7,2.4,/,/
SMILES,FXN GAA850 act,HSF1 inh,HSF-1 act,AHR act,GAA30 FXN cntr,FXN GAA850 conf
COC(=O)c1ccccc1S(=O)(=O)N1CCC(C(=O)OC(C)C(=O)NC(N)=O)CC1 (stereo unspecified),0.7,0.7,1.9,-0.4,/,/
CCOC(=O)c1cnc2c(ccc3ccccc32)c1NCCN(C)C,8.4*,-0.1,-4.7,-0.7,22.6*,17.1*
CC1CCN(CC(CS(=O)(=O)c2ccc([N+](=O)[O-])cc2)N2CCC(C)CC2)CC1 (stereo unspecified),9.7*,-6.2,-9.4,-1.7,61.2*,16.3*
C[C@@H]1CN([C@H](C)CO)S(=O)(=O)c2ccc(Br)cc2O[C@@H]1CN(C)Cc1ccc(-c2ccccc2)cc1,14.4*,/,/,/,24.0*,10.9*
CCOC(=O)[C@H]1[C@H]2COc3ccccc3[C@@H]2N2C(=O)c3c(C)cc(C)cc3NC(=O)[C@@]12C,11.0*,/,/,5.9,27.6*,11.4*
CC1=C(C(=O)OCC2CCCO2)C(c2cccc(O)c2)NC(=O)N1 (stereo unspecified),0.7,5.1,4.0,-0.5,/,/
O=C(c1ccc(-c2ccc(Cl)cc2Cl)o1)N1CCOCC1,9.1*,29.8,59.9*,21.2,114.3*,46.4*
CN(C)S(=O)(=O)c1ccc(C(=O)OCCN=C2NS(=O)(=O)c3ccccc32)cc1,-0.8,3.3,3.2,0.1,/,/
O=c1sc(N2CCN(c3ccccc3F)CC2)nc2ccsc12,7.9*,28.2,21.1,-1.4,106.0*,40.2*
CC1CCCN(C(=O)CSc2nnc(-c3cccs3)o2)C1 (stereo unspecified),4.5,16.7,44.4,1.8,/,/
Cc1ccc2nc(-c3ccc(NC(=O)COC(=O)c4cncc(Br)c4)cc3)sc2c1,8.4*,-23.3,-37.8,/,107.2*,28.6*
O=C(Nc1ccn(CCCN2CCN(Cc3cccc4ccccc34)CC2)c(=O)n1)OCc1ccccc1,-2.5,/,/,/,/,/
COC(=O)c1ccccc1-c1ccc(/C=N/NC(N)=O)o1,1.8,-7.4,-1.2,2.2,/,/
CC(=O)N1CCN(S(=O)(=O)c2cccc(C(=O)Nc3ccc4c(c3)OCO4)c2)CC1,1.2,-3.8,2.2,12.5,/,/
Cc1ccsc1/C=c1\sc2ncnn2c1=O,-0.3,-9.5,-9.7,3.7,/,/
O=c1c2[nH]c3ccc(Cl)cc3c2ncn1CCN1CCCCC1,0.6,13.1,11.5,10.6,/,/
CN(C)S(=O)(=O)c1ccc2c(c1)c(=O)c(C(=O)N1CCOCC1)cn2C,9.8*,-4.5,12.2,6.4,21.3,12.7*
O=C(c1cccs1)N1CCN(S(=O)(=O)c2cccs2)CC1,0.6,-3.5,-5.8,2.7,/,/
Cn1ncc([N+](=O)[O-])c1C(=O)Nc1ccc2c(c1)OCCO2,-6.9,/,/,7.7,/,/
COCC(C)NC(=O)NC1(C(F)(F)F)Oc2ccc(Cl)cc2O1 (stereo unspecified),10.2*,28.8,19.3,4.6,19.9,18.2*
CCOc1ccc(N(CC(=O)NCC2CCCO2)C(=O)CCC(=O)Nc2ccccn2)cc1 (stereo unspecified),0.2,-6.3,4.8,4.0,/,/
COc1cccc(C(=O)c2sc(NC(C)C)nc2N)c1,12.1*,-9.1,-21.1,29.2,69.4*,88.9*
CCCc1cc(C(=O)Nc2cc(C)ccc2O)no1,10.1*,96.9,119.6*,-8.9,90.9*,42.8*
CC1=NN(c2ccccc2)C(=O)/C1=C\C=C\c1ccccc1,8.6*,67.9,97.6*,5.2,19.4,14.0*
